In ChEMBL document CHEMBL1961873, “Compounds: GSK PKIS; Assays: Nanosyn kinase panel” (2012):

Tests used:
[1] = target: Sphingosine kinase 1 (Homo sapiens) (UniProt Q9NYA1); conditions: at 1 µM;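 further: mean SPHK1 inhibition value reported from the GSK PKIS kinase panel screen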
[2] = target: T1, Sphingosine kinase 2 (Homo sapiens) (UniProt Q9NRA0); conditions: at 0.1 µM
T1 sequence (whole entry): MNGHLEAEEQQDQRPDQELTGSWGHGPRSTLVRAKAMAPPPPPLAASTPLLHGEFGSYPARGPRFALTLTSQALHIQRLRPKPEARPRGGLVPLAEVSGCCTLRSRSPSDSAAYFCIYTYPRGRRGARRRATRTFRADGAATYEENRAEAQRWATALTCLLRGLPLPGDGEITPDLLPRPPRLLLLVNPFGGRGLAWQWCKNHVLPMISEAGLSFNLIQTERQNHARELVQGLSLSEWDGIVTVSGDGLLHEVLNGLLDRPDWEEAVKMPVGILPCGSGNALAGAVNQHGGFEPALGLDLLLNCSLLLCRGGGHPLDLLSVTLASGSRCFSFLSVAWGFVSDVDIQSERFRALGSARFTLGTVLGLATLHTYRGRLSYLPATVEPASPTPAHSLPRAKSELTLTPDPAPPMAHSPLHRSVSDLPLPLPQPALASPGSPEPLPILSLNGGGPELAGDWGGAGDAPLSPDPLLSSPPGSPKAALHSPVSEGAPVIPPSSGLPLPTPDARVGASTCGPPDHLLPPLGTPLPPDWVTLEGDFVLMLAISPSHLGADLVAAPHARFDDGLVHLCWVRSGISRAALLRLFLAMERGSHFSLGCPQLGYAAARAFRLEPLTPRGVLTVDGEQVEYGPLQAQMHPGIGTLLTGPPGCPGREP

[3] = target: T1, Sphingosine kinase 2 (Homo sapiens); conditions: at 1 µM
[4] = target: Casein kinase II subunit alpha (Homo sapiens) (UniProt P68400); conditions: at 0.1 µM
Sequence of Casein kinase II subunit alpha (Homo sapiens) (P68400 whole entry, looked up): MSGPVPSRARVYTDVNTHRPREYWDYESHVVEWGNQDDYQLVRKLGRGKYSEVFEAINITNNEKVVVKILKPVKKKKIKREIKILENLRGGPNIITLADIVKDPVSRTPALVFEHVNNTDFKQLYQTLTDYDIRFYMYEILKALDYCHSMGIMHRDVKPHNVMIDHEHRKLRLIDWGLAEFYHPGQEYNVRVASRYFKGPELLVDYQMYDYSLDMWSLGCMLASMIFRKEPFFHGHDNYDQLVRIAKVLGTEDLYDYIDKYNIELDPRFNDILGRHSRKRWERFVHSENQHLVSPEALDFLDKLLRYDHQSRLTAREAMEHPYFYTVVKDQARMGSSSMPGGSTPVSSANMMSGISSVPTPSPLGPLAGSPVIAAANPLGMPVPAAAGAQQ

[5] = target: Casein kinase II subunit alpha (Homo sapiens) (UniProt P68400); conditions: at 1 µM
[6] = target: T2, Inhibitor of nuclear factor kappa-B kinase subunit alpha (Homo sapiens) (UniProt O15111); conditions: at 0.1 µM
T2 sequence (whole entry): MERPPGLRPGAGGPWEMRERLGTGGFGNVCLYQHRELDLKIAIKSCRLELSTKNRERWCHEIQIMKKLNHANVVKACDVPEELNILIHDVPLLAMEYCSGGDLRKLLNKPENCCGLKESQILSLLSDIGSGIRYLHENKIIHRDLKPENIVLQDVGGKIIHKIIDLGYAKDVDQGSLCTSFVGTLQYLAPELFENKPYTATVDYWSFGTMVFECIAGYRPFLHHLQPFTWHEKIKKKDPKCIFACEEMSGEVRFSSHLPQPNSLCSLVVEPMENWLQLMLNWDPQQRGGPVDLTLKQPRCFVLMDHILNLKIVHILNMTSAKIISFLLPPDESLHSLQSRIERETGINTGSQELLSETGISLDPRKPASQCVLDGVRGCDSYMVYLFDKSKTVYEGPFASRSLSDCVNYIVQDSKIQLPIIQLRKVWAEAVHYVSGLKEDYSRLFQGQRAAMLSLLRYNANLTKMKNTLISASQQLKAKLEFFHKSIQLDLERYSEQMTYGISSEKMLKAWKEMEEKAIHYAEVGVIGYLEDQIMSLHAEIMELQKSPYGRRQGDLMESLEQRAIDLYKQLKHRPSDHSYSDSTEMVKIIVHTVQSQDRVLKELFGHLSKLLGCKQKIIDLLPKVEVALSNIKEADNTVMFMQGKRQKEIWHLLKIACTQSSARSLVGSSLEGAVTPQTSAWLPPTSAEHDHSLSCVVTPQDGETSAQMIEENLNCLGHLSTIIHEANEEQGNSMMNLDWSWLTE

[7] = target: T2, Inhibitor of nuclear factor kappa-B kinase subunit alpha (Homo sapiens); conditions: at 1 µM
[8] = target: T3, Inhibitor of nuclear factor kappa-B kinase subunit beta (Homo sapiens) (UniProt O14920); conditions: at 0.1 µM
T3 sequence (whole entry): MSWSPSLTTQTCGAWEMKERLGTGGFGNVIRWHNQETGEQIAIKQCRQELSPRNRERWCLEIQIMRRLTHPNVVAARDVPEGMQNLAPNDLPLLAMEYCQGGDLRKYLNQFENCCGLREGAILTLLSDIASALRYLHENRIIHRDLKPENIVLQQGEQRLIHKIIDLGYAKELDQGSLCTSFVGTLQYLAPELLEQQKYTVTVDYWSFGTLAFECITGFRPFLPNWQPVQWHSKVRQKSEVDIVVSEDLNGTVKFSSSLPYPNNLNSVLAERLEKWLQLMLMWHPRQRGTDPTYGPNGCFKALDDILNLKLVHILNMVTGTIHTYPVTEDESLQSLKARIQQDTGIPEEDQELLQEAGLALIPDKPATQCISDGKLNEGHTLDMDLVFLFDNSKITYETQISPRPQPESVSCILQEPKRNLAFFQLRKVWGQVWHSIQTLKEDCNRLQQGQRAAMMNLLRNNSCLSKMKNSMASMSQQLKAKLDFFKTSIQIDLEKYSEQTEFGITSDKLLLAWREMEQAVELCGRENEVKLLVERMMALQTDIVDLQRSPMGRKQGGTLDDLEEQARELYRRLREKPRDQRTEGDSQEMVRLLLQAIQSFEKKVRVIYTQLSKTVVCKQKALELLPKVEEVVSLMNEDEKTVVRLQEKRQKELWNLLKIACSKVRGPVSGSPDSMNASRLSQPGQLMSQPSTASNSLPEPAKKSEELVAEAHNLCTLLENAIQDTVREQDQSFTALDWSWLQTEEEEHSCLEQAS

[9] = target: T3, Inhibitor of nuclear factor kappa-B kinase subunit beta (Homo sapiens); conditions: at 1 µM
[10] = target: T4, Inhibitor of nuclear factor kappa-B kinase subunit epsilon (Homo sapiens) (UniProt Q14164); conditions: at 0.1 µM;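 further: mean inhibition of IKKε reported, from the GSK PKIS dataset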
T4 sequence (whole entry): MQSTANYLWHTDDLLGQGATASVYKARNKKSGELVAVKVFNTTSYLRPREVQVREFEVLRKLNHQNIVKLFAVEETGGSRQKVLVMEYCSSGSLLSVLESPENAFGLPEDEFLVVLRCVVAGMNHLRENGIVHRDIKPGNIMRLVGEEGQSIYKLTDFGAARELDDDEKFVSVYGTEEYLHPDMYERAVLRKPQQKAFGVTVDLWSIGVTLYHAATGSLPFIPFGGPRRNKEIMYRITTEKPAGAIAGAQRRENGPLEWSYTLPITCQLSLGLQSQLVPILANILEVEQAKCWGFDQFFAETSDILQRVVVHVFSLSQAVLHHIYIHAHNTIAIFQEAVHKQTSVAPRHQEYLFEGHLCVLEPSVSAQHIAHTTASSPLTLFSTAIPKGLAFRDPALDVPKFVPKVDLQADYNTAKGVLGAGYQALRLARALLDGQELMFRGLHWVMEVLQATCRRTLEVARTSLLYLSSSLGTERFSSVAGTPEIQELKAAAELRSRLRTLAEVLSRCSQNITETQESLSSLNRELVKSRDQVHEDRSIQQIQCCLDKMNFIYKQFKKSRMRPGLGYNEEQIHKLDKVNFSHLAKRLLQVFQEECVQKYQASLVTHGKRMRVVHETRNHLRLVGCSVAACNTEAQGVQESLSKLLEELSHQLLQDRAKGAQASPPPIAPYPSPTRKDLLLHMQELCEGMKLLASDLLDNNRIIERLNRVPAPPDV

Sequence of Sphingosine kinase 1 (Homo sapiens) (Q9NYA1 whole entry): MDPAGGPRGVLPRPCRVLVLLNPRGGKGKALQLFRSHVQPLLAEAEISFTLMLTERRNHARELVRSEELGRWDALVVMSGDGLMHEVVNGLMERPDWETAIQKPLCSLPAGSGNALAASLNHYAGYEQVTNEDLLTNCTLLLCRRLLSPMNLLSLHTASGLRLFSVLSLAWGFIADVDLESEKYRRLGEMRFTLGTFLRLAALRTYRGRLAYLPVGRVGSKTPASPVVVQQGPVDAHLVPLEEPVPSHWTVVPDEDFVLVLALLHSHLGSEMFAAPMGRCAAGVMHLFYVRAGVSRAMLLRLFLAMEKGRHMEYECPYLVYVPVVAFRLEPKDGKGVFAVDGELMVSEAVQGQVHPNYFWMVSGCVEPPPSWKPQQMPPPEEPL

Q: Which inhibition [1] does the source give for `NC(=O)c1cccc(Nc2nccc(Nc3cccc(F)c3)n2)c1` here?
A: 0.76%

Q: And the inhibition [2]?
A: 0%

Q: And the inhibition [3]?
A: 0.34%

Q: And the inhibition [4]?
A: 1.61%

Q: And the inhibition [5]?
A: 3.67%

Q: What about the inhibition [6] of the same compound?
A: 0.56%

Q: What about the inhibition [7] of the same compound?
A: 4.67%

Q: What about the inhibition [8] of the same compound?
A: 6.25%

Q: What about the inhibition [9] of the same compound?
A: 22.3%

Q: What about the inhibition [10] of the same compound?
A: 2.08%
